Where a name gives a salt, the structure may show the parent alone.
Assays:
Test in all cases: Euclidean distance of Cell Painting phenotypic profile (signed KS, 77 features) to DMSO centroid (dimensionless distance); 5 or 10 uM (library dependent); higher = stronger phenotypic change vs DMSO (phenoactivity)
Settings in all cases: 48 h
786-O = tested on: 786-O
In short: (§1)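 Library compounds were applied at 10 or 5 uM, depending on the library, with 0.1% DMSO final, for 48 h to five cancer lines and a healthy fibroblast line. After staining, cells were imaged confocally at 20X across 9 fields per well, and Harmony extracted 77 features, each scored as a signed Kolmogorov-Smirnov statistic against vehicle wells on the same plate. Phenoactivity is the Euclidean distance between each profile and the median vehicle profile, with profiles first plate-position corrected, correlation-weighted and averaged over replicates at the top dose.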

A549 = tested on: A549
In short: as §1

DU145 = tested on: DU145
In short: as §1

FB = tested on: FB
In short: as §1

HEPG2 = tested on: HEPG2
In short: as §1

OVCAR4 = tested on: OVCAR4
In short: as §1

| SMILES | Euclidean distance (786-O) | Euclidean distance (A549) | Euclidean distance (DU145) | Euclidean distance (FB) | Euclidean distance (HEPG2) | Euclidean distance (OVCAR4) |
| --- | --- | --- | --- | --- | --- | --- |
| C[C@@H]1CCO[C@H]2Cn3cc(C(=O)NCc4ccc(F)cc4F)c(=O)c(O)c3C(=O)N12 [Dolutegravir Sodium] | 0.603 | 0.757 | 0.904 | 0.594 | 0.621 | 0.881 |
| Cc1ccc(-n2sc(=O)n(Cc3ccc(F)cc3)c2=O)cc1 | 1.53 | 0.968 | 0.775 | 1.84 | 0.924 | 1.14 |
| CCC(CC)CC1(C(=O)Nc2ccccc2SC(=O)C(C)C)CCCCC1 | 1.26 | 1.07 | 0.832 | 1 | 0.428 | 0.986 |
| Cn1cnc([N+](=O)[O-])c1Sc1ncnc2[nH]cnc12 [Azathioprine] | 0.644 | 0.642 | 1.33 | 1.04 | 2.09 | 0.817 |
| Cc1cccc(CN2CCN(C(c3ccccc3)c3ccc(Cl)cc3)CC2)c1 (centres undefined) [Meclizine 2HCl] | 1.66 | 1.27 | 0.732 | 1.06 | 0.511 | 1.51 |
| C[N+](C)(C)NCCC(=O)[O-] [Mildronate] | 1.41 | 1.05 | 1.05 | 1.1 | 0.54 | 0.82 |
| O=C1[C@@H]2[C@H]3CC[C@H](C3)[C@@H]2C(=O)N1C[C@@H]1CCCC[C@H]1CN1CCN(c2nsc3ccccc23)CC1 [lurasidone] | 1.37 | 1.25 | 1.92 | 1.35 | 0.479 | 1.27 |
| Cc1cccc(-c2[nH]c(C(C)(C)C)nc2-c2ccc3c(c2)OCO3)n1 | 1.83 | 1.76 | 0.978 | 2.17 | 1.99 | 1.62 |
| C[C@@H](CN1CC(=O)NC(=O)C1)N1CC(=O)NC(=O)C1 [Dexrazoxane HCl (ICRF-187. ADR-529)] | 1.38 | 1.71 | 1.21 | 1.96 | 1.47 | 1.89 |
| CCN(CC)CC#CCOC(=O)C(O)(c1ccccc1)C1CCCCC1 (centres undefined) [Oxybutynin] | 0.749 | 0.615 | 1.19 | 0.788 | 1.25 | 0.913 |
| COc1cc(Nc2ncc(F)c(Nc3ccc4c(n3)NC(=O)C(C)(C)O4)n2)cc(OC)c1OC | 1.65 | 3.73 | 2.9 | 3.35 | 1.78 | 2.24 |
| O=C1Nc2ccc(CN3C(=O)CSC3=O)cc2/C1=C/c1cc(CN2CCOCC2)c[nH]1 | 1.07 | 1.06 | 0.896 | 1.11 | 0.385 | 0.658 |
| CC(=O)[C@@]1(O)CC[C@H]2[C@@H]3C[C@H](C)C4=CC(=O)C=C[C@]4(C)[C@@]3(F)[C@@H](O)C[C@@]21C [Fluorometholone] | 0.819 | 2.59 | 1.54 | 1.73 | 1.04 | 1.8 |
| CCCCCCCCCCCCCCCCCCOCC(O)CO (centres undefined) [Batyl alcohol] | 0.871 | 0.609 | 0.705 | 1.18 | 0.262 | 0.921 |
| O=C(Nc1ncc([N+](=O)[O-])s1)c1ccccc1O [Tizoxanide] | 2.03 | 1.85 | 2.61 | 2.81 | 2.81 | 1.81 |
| COC(=O)Nc1nc2cc(C(=O)c3cccs3)ccc2[nH]1 [Nocodazole] | 2.96 | 2.51 | 3.43 | 2.56 | 2.58 | 3.08 |
| O=S(=O)(O)CCS [Mesna] | 0.758 | 0.755 | 0.968 | 0.772 | 2.1 | 1.22 |
| Cc1cc(CC(C)CC(C)(C)C)n(O)c(=O)c1 (centres undefined) [Piroctone Olamine] | 2.93 | 3.56 | 4.37 | 3.73 | 3.88 | 4.49 |
| Clc1ccc(C(Cn2ccnc2)OCc2ccsc2Cl)c(Cl)c1 (centres undefined) [Tioconazole] | 1.07 | 0.786 | 2.41 | 1.25 | 1.14 | 1.44 |
| Oc1ccc(OC2CCCCO2)cc1 (centres undefined) [Deoxyarbutin] | 1.11 | 0.699 | 1.16 | 1.24 | 1.02 | 1.45 |

| SMILES | Euclidean distance (786-O) | Euclidean distance (A549) | Euclidean distance (DU145) | Euclidean distance (FB) | Euclidean distance (HEPG2) | Euclidean distance (OVCAR4) |
| --- | --- | --- | --- | --- | --- | --- |
| Cc1cnc(CNC(=O)c2c(=O)c3ccc(N4CCCN(C)CC4)nc3n3c2sc2ccccc23)cn1 | 2.93 | 3.26 | 2.7 | 3.86 | 2.18 | 3.31 |
| O=S(=O)(c1cccc2cnccc12)N1CCCNCC1 [Fasudil (HA-1077) HCl] | 1.52 | 0.649 | 1.94 | 0.846 | 1.28 | 0.851 |
| O=C(Nc1cccc(Cl)c1)c1ccccn1 | 1.22 | 0.467 | 0.841 | 0.785 | 0.522 | 0.899 |
| C[C@@H](O)[C@H]1C(=O)N2C(C(=O)O)=C([C@H]3CCCO3)S[C@H]12 [Faropenem Sodium] | 1.24 | 0.485 | 1 | 0.587 | 0.554 | 0.718 |
| CN(C)CC/C=C1/c2ccccc2Sc2ccc(Cl)cc21 [Chlorprothixene] | 1.17 | 0.711 | 1.22 | 1.27 | 1.86 | 1.33 |
| O=c1[nH]cnc2c1ncn2[C@@H]1O[C@H](CO)[C@@H](O)[C@H]1O [Inosine] | 1.3 | 0.799 | 0.639 | 0.936 | 0.417 | 1.3 |
| O=C(O)CCCC[C@@H]1CCSS1 (racemic) [Thioctic acid] | 1.09 | 0.518 | 1.41 | 0.755 | 0.413 | 0.684 |
| CC(=O)SCC(Cc1ccccc1)C(=O)NCC(=O)OCc1ccccc1 (centres undefined) [Racecadotril] | 1.61 | 0.894 | 0.905 | 1.14 | 0.452 | 1.68 |
| C[C@H](NC(=O)[C@@H](O)c1cc(F)cc(F)c1)C(=O)N[C@@H]1C(=O)N(C)c2ccccc2-c2ccccc21 | 1.22 | 1.36 | 1.05 | 0.939 | 0.864 | 1.42 |
| CC(C)(Oc1ccc(C2CC2(Cl)Cl)cc1)C(=O)O (centres undefined) [Ciprofibrate] | 1.02 | 0.831 | 0.853 | 0.589 | 0.698 | 1.05 |
| COc1cccc2c1C(=O)c1c(O)c3c(c(O)c1C2=O)C[C@@](O)(C(=O)CO)C[C@@H]3O[C@H]1C[C@H](N)[C@@H](O)[C@H](C)O1 [Epirubicin HCl] | 3.54 | 4.33 | 3.92 | 5.12 | 4.78 | 4.83 |
| Cc1nc(Nc2ncc(C(=O)Nc3c(C)cccc3Cl)s2)cc(N2CCN(CCO)CC2)n1 [Dasatinib Monohydrate] | 3.41 | 3.76 | 6.08 | 3.53 | 2.09 | 4.26 |
| CCCCC[C@H](O)/C=C/[C@H]1[C@H](O)CC(=O)[C@@H]1CCCCCCC(=O)O [Alprostadil] | 1.36 | 0.929 | 0.936 | 1.16 | 0.927 | 1.2 |
| CN(C)C/C=C/C(=O)Nc1cc2c(Nc3ccc(F)c(Cl)c3)ncnc2cc1O[C@H]1CCOC1 [Afatinib (BIBW2992) Dimaleate] | 4.65 | 3.63 | 5.93 | 5.45 | 4.62 | 4.49 |
| C=CC(=O)Nc1ccc2ncnc(Nc3ccc(OCc4cccc(F)c4)c(Cl)c3)c2c1 | 2.14 | 1.92 | 1.99 | 2.48 | 1.03 | 3.41 |
| Cc1cc(Nc2cc(N3CCN(C)CC3)nc(/C=C/c3ccccc3)n2)n[nH]1 [ENMD-2076 L-(+)-Tartaric acid] | 2.7 | 3.58 | 2.34 | 3.64 | 2.99 | 2.91 |
| c1ccc(-c2nn3c(c2-c2ccnc4cc(OCCN5CCOCC5)ccc24)CCC3)nc1 | 1.44 | 0.959 | 1.42 | 1.75 | 1.45 | 0.876 |
| Nc1ccc(S(=O)(=O)Nc2ccnn2-c2ccccc2)cc1 [Sulfaphenazole] | 0.816 | 0.571 | 1.03 | 0.58 | 0.469 | 1.26 |
| CCCCc1nc2cc(/C=C/C(=O)NO)ccc2n1CCN(CC)CC [Pracinostat (SB939)] | 2.82 | 4.04 | 3.89 | 4.08 | 3.78 | 3.46 |
